Screens from PubChem.
In the library only some 9.2% were active in any assay of this set; here they are far more common.
FLuc counter – qHTS profiling assay for firefly luciferase inhibitor/activator using purifed enzyme and Km concentrations of substrates (counterscreen for miR-21 project). 360,000 compounds, 6.9% hits. Potency, µM (highest dose often 57.5 µM), inactives show at the highest dose activity change, negative = inhibition, hits mostly inhibitors. Luciferin 4-monooxygenase (Photinus pyralis), P08659. purified FLuc, Km substrates, luminescence inhibition;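 further: plate controls were vehicle for no effect and reference inhibitor for full effect; nearly all actives have a fitted effect of over 55% in size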
Target sequence (P08659 whole entry, looked up): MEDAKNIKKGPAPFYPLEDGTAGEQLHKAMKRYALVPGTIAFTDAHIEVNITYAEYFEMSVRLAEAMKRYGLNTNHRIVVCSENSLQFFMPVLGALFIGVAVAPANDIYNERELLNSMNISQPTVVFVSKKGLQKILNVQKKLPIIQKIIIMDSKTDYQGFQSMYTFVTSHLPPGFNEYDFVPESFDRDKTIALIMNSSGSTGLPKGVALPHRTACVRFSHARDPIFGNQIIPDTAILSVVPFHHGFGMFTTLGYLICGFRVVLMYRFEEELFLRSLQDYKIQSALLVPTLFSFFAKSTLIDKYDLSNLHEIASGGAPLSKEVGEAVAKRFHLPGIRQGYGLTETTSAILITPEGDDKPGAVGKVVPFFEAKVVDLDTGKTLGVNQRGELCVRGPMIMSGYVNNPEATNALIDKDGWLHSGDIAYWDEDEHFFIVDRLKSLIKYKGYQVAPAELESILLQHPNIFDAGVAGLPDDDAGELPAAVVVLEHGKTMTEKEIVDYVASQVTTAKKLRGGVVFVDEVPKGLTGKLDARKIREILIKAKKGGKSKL
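Biochemical qHTS of compounds, final roughly 60 µM downward over six points, against 10 nM purified firefly luciferase using Km concentrations of substrates (10 uM D-luciferin, 10 uM ATP) in Tris acetate pH 7.5 buffer; luminescence output.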
NPC1 promoter act – qHTS Assay for NPC1 Promoter Activators; Huh7 NPC1 promoter luciferase reporter, 24 h; Potency, µM (doses to about 9.22 µM), for inactives: at the top dose activation, actives largely listed as activators; 320,000 compounds, 2.4% hits; AID 485313, 2010; further: % of control where 0% means no effect; nearly all actives have a fitted effect of over 60% in size
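Luminescence from an NPC1 promoter-driven luciferase reporter in stably transfected Huh7 cells was measured after 24 h compound treatment at 37 °C, followed by 10 min ambient incubation with luciferase detection reagent.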
SMN2 splice up – qHTS Assay for Enhancers of SMN2 Splice Variant Expression; Potency, µM (doses to about 46.1 µM), inactives show top-dose activity change, positive = activation, actives largely listed as activators; HEK293 SMN2-luciferase splicing reporter, luminescence, 30-36 h; 210,000 compounds, 2.8% hits; further: % of control where 0% means no effect; nearly all actives have a fitted effect of over 55% in size
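HEK293 cells carry an SMN2 minigene-luciferase reporter in which exon 7 inclusion puts luciferase in frame. Cells were seeded at 2000 cells/well, attached for 10-12 hours, then exposed to compounds for 30-36 hours at 37C before ONE-Glo luminescence.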
ELG1 genotoxic – qHTS screen for small molecules that induce genotoxicity in human embryonic kidney (HEK293T) cells expressing luciferase-tagged ELG1. HEK293T ELG1-luciferase reporter, luminescence, 16 h. Potency, µM (highest dose often 46 µM), for the others: at the highest dose activity change, positive = activation, most hits filed as activators. 330,000 compounds, 1.3% hits. AID 504466, 2011; further: % of control where 0% means no effect; nearly all actives have a fitted effect of over 60% in size
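Genotoxic stress is detected as increased luminescence from luciferase-tagged ELG1 in HEK293T cells, measured with ONE-Glo after a 16 hr treatment at 37 °C.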
ELG1 DNA repair – qHTS screen for small molecules that inhibit ELG1-dependent DNA repair in human embryonic kidney (HEK293T) cells expressing luciferase-tagged ELG1 | Potency, µM (highest dose often 46.1 µM), inactives show at the top dose activity change, negative = inhibition, usual class: inhibitors | AID 504467, 2011 | HEK293T ELG1-luciferase reporter, luminescence, 16 h; DNA damage induced by 5-fluorouridine | 330,000 compounds, 2.3% hits; further: on the % scale 0 is the no-effect control and ±100 the full control effect; nearly all actives have a fitted effect of over 55% in size
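Reporter activity after DNA damage by 5-fluorouridine is monitored. Compound-treated cells incubate 16 hr at 37 °C, then ONE-Glo is added for 30 min before luminescence reading.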
Rab9 prom act – qHTS Assay for Rab9 Promoter Activators; Potency, µM (series often up to 9.22 µM), inactives show top-dose activation, negative = inhibition, most hits filed as activators; AID 485297, 2010; Huh7 Rab9 promoter-luciferase reporter, luminescence, 24 h; 320,000 compounds, 2.8% hits; further: % of control where 0% means no effect; nearly all actives have a fitted effect of over 60% in size
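Luciferase signal after 10 min detection reagent at ambient indicates Rab9 promoter upregulation; stably transfected Huh7 cells were treated 24 h with compound in DMSO at 37 °C, 5% CO2.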
* hit, by the source's call; ? = inconclusive; . = not tested or not shown; [ ] = dose if it differs, or a comment. The call rests on the fitted dose curve; in most records, active means well fitted curve in the direction sought with a large enough effect; inconclusive means small, poorly fitted or top-dose-only effect, or another doubt; inactive means no such curve, though single readings can be large; an effect the other way counts as inactive or inconclusive. Potency means the concentration at half of the fitted maximal effect.

SMILES | FLuc counter | NPC1 promoter act | SMN2 splice up | ELG1 genotoxic | ELG1 DNA repair | Rab9 prom act
Cc1cc2c(n1-c1ccc(C(=O)NCCc3ccc(Cl)cc3)cc1)CCCC2 | -2% | . | . | . | . | .
O=C(Nc1sc2c(c1C(=O)O)CCCCC2)c1cccnc1 | 17µM* | 25% | . | 6% | 19% | 28%
CCOc1ccc(-c2nc(SCC(=O)NCCOC)c(-c3ccc(OC)c(OC)c3)[nH]2)cc1 | -3% | . | 9% | . | . | .
CCn1nc(NS(=O)(=O)c2ccc([N+](=O)[O-])cc2)c2cc3ccc(C)cc3nc21 | ? | -4% | . | -4% | -11% | -3%
Cc1cccc(NS(=O)(=O)c2ccc(C)c(C(=O)OCC(=O)Nc3cc(C)on3)c2)c1 | 3% | 0% | 20µM* | -5% | 7% | 0%
COc1ccc(CC(=O)Nc2nc(-c3ccc(OC)c(OC)c3)cs2)cc1OC | -7% | -10% | . | -29% | 18µM* | -9%
O=C(Nc1sc2c(c1C(=O)N1CCOCC1)CCCCC2)c1cccnc1 | 4% | -2% | -9% | 3% | -3% | -5%
O=c1cc(-c2ccc(O)cc2)oc2ccc(O)cc12 | 12µM* | ? | ? | 10% | ? | 3.5µM*
Cc1ccc(CNC(=O)c2cc(-c3ccc(C)c(C)c3)nc3ccccc23)cc1 | -18% | . | . | . | . | .
COc1ccc(C(=O)OCc2csc(C)n2)c(O)c1 | 15µM* | ? | 2% | ? | ? | ?
CC(=O)Nc1ccc(NC(=O)/C=C/c2ccc3c(c2)OCO3)cc1 | ? | 13% | 9% | 9% | 1% | 19%
CN=c1scc(-c2ccccc2F)n1/N=C(\C)c1cccnc1 | 7.6µM* | 1.4µM* | 11µM* | ? | ? | 1.8µM*
N=c1n(CC(=O)c2cccs2)c2ccccc2n1Cc1ccccc1 | 3% | 0% | . | -8% | 7.3µM* | -11%
CCOC(=O)c1cc(C#N)c(Oc2ccccc2OC)nc1-c1ccccc1 | 0% | 3% | -29% | -5% | ? | -1%
N#CCCN(Cc1cccs1)C(=O)c1ccc(Cl)cc1 | 1% | -4% | . | -2% | 2% | 1%
CC(=O)Nc1ccc2nc3c(=O)n(C)c(=O)n(C)c3nc2c1 | -1% | -1% | . | 0% | 0% | 1%
CCCC1(C)Nc2ccccc2-c2nc3ccccc3n21 (centres undefined) | 19µM* | 23% | -5% | 18% | ? | ?
Cc1ccc(C(=O)ON=C2CCN(c3ccc([N+](=O)[O-])cc3)CC2)cc1 | 11µM* | 0% | -6% | -1% | -3% | 6%
Cc1ccc(S(=O)(=O)Nc2cc3c(cc2NCc2ccccc2)n(C)c(=O)n3C)cc1 | ? | . | 14µM* | . | . | .
CCC(C)NC(=O)c1cc(-c2cccc(OC)c2)on1 (centres undefined) | 13µM* | . | 11µM* | . | . | .
COc1ccc(Nc2cc(C)c3cc([N+](=O)[O-])ccc3n2)cc1 | 17µM* | -7% | . | -2% | ? | -6%
Cc1cc(NC(=O)COC(=O)C2CCN(C(=O)c3ccc(Cl)cc3)CC2)no1 | 1% | -2% | 0% | 0% | -3% | 1%
CCOc1ccccc1NC(=O)C1CCN(S(=O)(=O)c2cccc3nonc23)CC1 | -3% | . | . | . | . | .
Cc1nc2ccc(NC(=O)COc3cccc(F)c3)cc2s1 | ? | -3% | -10% | 5% | 0% | -3%
COc1cccc(C(=O)Nc2cccc3ccccc23)c1OC | ? | 19% | . | 2% | ? | 26%
